Results filed as inconclusive are left out. Activity calls are given as the source filed them. Unless noted, calls come from the whole dose curve; as a rule, active = well fitted curve in either direction with a large enough effect (not every such curve was filed as active); inconclusive = small, poorly fitted or top-dose-only effect, or another doubt; inactive = flat fitted curve, though single readings scatter.
Key:
[1] = target: Lysosomal acid glucosylceramidase (Homo sapiens) (UniProt P04062); assay: Glucocerebrosidase-p2 (AID 348; in the data active = potency below about 10 µM; note: potency is the fitted concentration of half-maximal effect); conditions: purified GBA, blue fluorogenic substrate, 40 min
How it was run: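 Normal human glucocerebrosidase (0.2 nM) with blue fluorogenic substrate (80 uM final) in citrate/phosphate pH 5.9 with 10mM sodium taurocholate, 0.01% tween-20; 40 min RT, NaOH/glycine stop; fluorescence Ex 365/Em 440; AC50 from a titration from 0.6 nM upwards.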

[2] = AP1 Signaling Pathway (AID 357); conditions: ME-180 AP-1-bla reporter, EGF-induced, beta-lactamase ratio, 5 h; at 7.69 µM (top of the series) unless noted;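 note: ME-180 reporter cells stimulated with EGF at its EC50 level; % is set by controls: 0 for no effect and ±100 for the full control effect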
How it was run: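 First, ME-180 AP-1-bla cells were cultured overnight at 37 °C in low-serum Opti-MEM. Next, titrated compounds with EC50 EGF were incubated 5 hours. Finally, CCF4 was added for 2.5 hours and the 460/530 nm ratio recorded.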

[3] = NFAT Signaling Pathway (AID 444); conditions: Jurkat NFAT-bla M1, carbachol, beta-lactamase ratio, 5 h; at 7.69 µM (top of the series) unless noted;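 note: carbachol stimulus at about its EC50 of 1 µM final; % is set by controls: 0 for no effect and ±100 for the full control effect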
How it was run: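 Read-out: CCF4 FRET ratio (460 nm/530 nm) after 1 h RT dye loading, used for %activity and AC50 from titration series. Cells: Jurkat NFAT-β-lactamase/M1 line, treated with compound plus 1 uM carbachol for 5 h, 37 °C.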

[4] = Stat Signaling Pathway (AID 446); conditions: ME-180 (cervical carcinoma) SIE beta-lactamase reporter, IL-6 stimulated, 5 h; at 7.69 µM (top of the series) unless noted;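 note: ME-180 cervical cancer cells given 40 pM IL-6 alongside compound; SIE-controlled beta-lactamase reporter measured as 460/530 nm FRET emission ratio; % is set by controls: 0 for no effect and ±100 for the full control effect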
How it was run: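 Overnight-plated ME-180 cells bearing a STAT Inducible Element beta-lactamase reporter; 5 h co-exposure to compound and 40 pM IL-6; values normalized to 300 pM IL-6 and 125 nM JAK inhibitor controls.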

[5] = target: Glucocorticoid receptor (Homo sapiens) (UniProt P04150); assay: GR-EFC Redistribution (AID 451; calls by dose curve; note: potency is the fitted concentration of half-maximal effect); conditions: CHO-K1 GR-EFC translocation, beta-gal luminescence, 2 h
How it was run: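 Translocation of GR-ED fusion to nuclear EA restores b-gal, read by luminescence after 1 h room-temperature detection. Engineered CHO-K1 biosensor cells, 1,000/well, exposed 2 h at 37 C to titrations up to 46 uM final.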

[6] = target: Mitogen-activated protein kinase 10 (Mus musculus) (UniProt Q61831); assay: JNK3 AlphaScreen Assay (AID 530); conditions: JNK3 lysate, c-Jun phosphorylation; series mostly up to 57.1 µM;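 note: kinase came from lysate of stimulated human HepG2 cells; signal reports phosphorylation of biotinylated GST-cJun 1-79 at Ser73 with 10 µM ATP; % is set by controls: 0 for no effect and ±100 for the full control effect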
How it was run: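 Kinase buffer: 20 mM Tris-HCl pH 7.6, 10 mM MgCl2, 1 mM DTT, 0.1 mM Na3VO4, 0.01% Tween-20; ATP 10 uM. Substrate biotin-GST-cJun(1-79), enzyme from activated HepG2 lysates. Detection by Ser73 phospho-antibody AlphaScreen.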

[7] = target: 3',5'-cyclic-AMP phosphodiesterase 4B (Homo sapiens) (UniProt Q07343); assay: qHTS Assay for Inhibitors of PDE-IV (AID 607; active = well fitted activation curve with a large enough effect in the main read-out, with a control signal flat, not every such curve was filed as active; note: % of control where 0% means no effect); conditions: HEK293 ACTOne CNG channel cells, membrane potential fluorescence; series mostly up to 22.9 µM
How it was run: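 Live HEK293 cells with a modified cyclic nucleotide-gated (CNG) channel report intracellular cAMP via membrane-potential dye fluorescence (ex 535/em 590 nm). Endogenous PDE-IV was targeted. Compounds were tested at up to 22.9 uM final; RO 20-1724 100 uM served as control.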

[8] = qHTS Assay for Lipid Storage Modulators (AID 1519; calls by dose curve); conditions: Drosophila S3 cells, BODIPY lipid droplet/cell ratio, laser cytometry, cells loaded with oleic acid; for activity change, negative = inhibition: at 57.5 µM (top of the series)
How it was run: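 Cells seeded at 5,000 per well were treated with compounds over a concentration series and loaded with oleic acid (400 uM, as added). Lipid droplet fluorescence (488 nm excitation, 500-530 nm channel) was read by laser-scanning cytometry and normalized to 20 uM Triacsin C.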

[9] = Primary qHTS for small molecule stabilizers of the endoplasmic reticulum resident proteome: Secreted ER Calcium Modulated Protein (SERCaMP) assay (AID 1508630; active = well fitted curve in the direction sought with a large enough effect; an effect the other way counts as inactive or inconclusive; note: % is set by controls: 0 for no effect and ±100 for the full control effect); conditions: SH-SY5Y GLuc-SERCaMP (Gaussia luciferase released on ER calcium loss) secretion, thapsigargin, luminescence; series mostly up to 38.4 µM
How it was run: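 The SH-SY5Y reporter protocol was run at 3 concentrations up to 38.3 uM (primary) or 11 concentrations (follow-up): 16 h compound, 100 nM thapsigargin for 4 h, then extracellular luciferase luminescence.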

[10] = target: Glucocorticoid receptor (Homo sapiens) (UniProt P04150); assay: GR-GFP Redistribution (AID 450;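 active = compounds whose dose series gives a full or clear partial fitted curve of increased nuclear translocation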; note: potency is the fitted concentration of half-maximal effect); conditions: U2OS GR-GFP nuclear translocation, laser cytometry, 2 h
[11] = target: Cytochrome P450 3A4 (Homo sapiens) (UniProt P08684); assay: qHTS Assay for Inhibitors and Substrates of Cytochrome P450 3A4 (AID 884; active = well fitted curve in the direction sought with a large enough effect; an effect the other way counts as inactive or inconclusive; note: potency is the fitted concentration of half-maximal effect; nearly all actives have a fitted effect of over 50% in size); conditions: recombinant CYP3A4, Luciferin-PPXE luminescence; series mostly up to 57.1 µM
How it was run: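 Luminescent readout of luciferin produced by CYP3A4 (20 nM) dealkylation of Luciferin-PPXE, 25 uM (its KM). NADPH-driven reaction ran 60 min at RT after 10 min compound preincubation; data scaled to 57 uM ketoconazole as 100% inhibition.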

[12] = target: Cytochrome P450 3A4 (Homo sapiens) (UniProt P08684); assay: qHTS Assay for Activators of Cytochrome P450 3A4 (AID 885; active = well fitted curve in the direction sought with a large enough effect; an effect the other way counts as inactive or inconclusive; note: nearly all actives have a fitted effect of over 65% in size); conditions: recombinant CYP3A4, Luciferin-PPXE luminescence, 60 min; series mostly up to 57.1 µM
How it was run: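 Using 20nM recombinant human CYP3A4 in potassium phosphate (200mM), substrate Luciferin-PPXE at 25uM, luminescent luciferin detection followed a 60-min RT NADPH reaction; data scaled to 57 uM ketoconazole.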

[13] = Confirmation and Secondary Assay for Modulators of Hemoglobin Beta Chain Splicing at IVS2 654 locus (AID 910; active = well fitted curve in the direction sought with a large enough effect; an effect the other way counts as inactive or inconclusive;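 note: HeLa cells stably carrying EGFP split by mutant beta-globin IVS2-654 intron; per-well total GFP intensity by laser scanning cytometry after 2-day treatment; % of control where 0% means no effect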); conditions: HeLa EGFP-654 splicing reporter, GFP fluorescence, 48 h; series mostly up to 38.3 µM
How it was run: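 Readout: per-well total peak green fluorescence (488 nm ex, 500–520 nm em) from objects 5–250 µm, reflecting correct splicing of an EGFP-654 reporter. Compounds were applied for 2 days at 37 °C to overnight-plated HeLa EGFP-654 cells; controls were DMSO and 500 nM IVS2-654 PNA.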

[14] = Confirmation and Secondary Assay for Modulators of Hemoglobin Beta Chain Splicing at IVS2 705 locus (AID 930; active = well fitted curve in the direction sought with a large enough effect; an effect the other way counts as inactive or inconclusive;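 note: HeLa cells stably expressing the EGFP-705 splicing reporter; GFP fluorescence per well restored by corrected splicing of the IVS2-705 intron in EGFP; % of control where 0% means no effect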); conditions: HeLa EGFP-705 splicing reporter, GFP fluorescence, 48 h; series mostly up to 38.3 µM
How it was run: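 HeLa EGFP-705 reporter; 500 cells/well, o/n 37C 5% CO2; cpd 2 d; 488 ex/500-520 em laser scan; total peak GFP intensity/well. Ref: 500 nM […] antisense PNA.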

[15] = target: Ubiquitin carboxyl-terminal hydrolase 1 (Homo sapiens) (UniProt O94782); assay: Inhibitors of USP1/UAF1: Pilot qHTS (AID 504865; active = well fitted curve in the direction sought with a large enough effect; an effect the other way counts as inactive or inconclusive; note: nearly all actives have a fitted effect of over 35% in size; note: potency is the fitted concentration of half-maximal effect); conditions: purified USP1/UAF1, Ub-rhodamine cleavage fluorescence; series mostly up to 54.9 µM
How it was run: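 Kinetic fluorescence assay: 1nM USP1/UAF1, 15 min compound preincubation, then 150nM Ub-Rho; 480/540 nm.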

[16] = target: Cytochrome P450 1A2 (Homo sapiens) (UniProt P05177); assay: p450-cyp1a2 (AID 410; calls by dose curve; note: potency is the fitted concentration of half-maximal effect;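 for activity change, negative = inhibition: -100% = full effect of reference inhibitor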); conditions: recombinant CYP1A2, luciferin-ME demethylation, luminescence; series mostly up to 57 µM
How it was run: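 Read-out is luminescence from luciferin produced by CYP1A2 demethylation of Luciferin-ME (100uM, at Km). Detection reagent stopped the 60 min NADPH-dependent reaction; signals were normalized to 57 uM furafylline.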

[17] = target: Cytochrome P450 2C9 (Homo sapiens) (UniProt P11712); assay: qHTS Assay for Inhibitors and Substrates of Cytochrome P450 2C9 (AID 883; active = well fitted curve in the direction sought with a large enough effect; an effect the other way counts as inactive or inconclusive; note: % is set by controls: 0 for no effect and ±100 for the full control effect; nearly all actives have a fitted effect of over 60% in size); conditions: recombinant CYP2C9, luciferin-H luminescence, 60 min; series mostly up to 57.1 µM
How it was run: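 Inhibition of CYP2C9 is scored as loss of luminescence, with 57uM sulphaphenazole defining 100% inhibition. Substrate Luciferin-H is used at 100uM, equal to its KM; enzyme at 10nM in 25mM KPO4, 60 min at 37C with NADPH regeneration.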

[18] = target: Cytochrome P450 2D6 (Homo sapiens) (UniProt P10635); assay: qHTS Assay for Inhibitors and Substrates of Cytochrome P450 2D6 (AID 891; active = well fitted curve in the direction sought with a large enough effect; an effect the other way counts as inactive or inconclusive; note: potency is the fitted concentration of half-maximal effect; nearly all actives have a fitted effect of over 60% in size); conditions: recombinant CYP2D6, luciferin-ME EGE luminescence; series mostly up to 57.1 µM
How it was run: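 Luminescent read-out of luciferin formed by 5 nM human CYP2D6 demethylating 30 uM Luciferin-ME EGE (Km level) over 60 min at room temperature after NADPH regeneration addition. Data normalized to full inhibition by 1.43 uM quinidine.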

[19] = measured here: cell count channel max response
[20] = measured here: lipid channel max response

Chain of Cytochrome P450 1A2 (Homo sapiens) (P05177 whole entry, looked up): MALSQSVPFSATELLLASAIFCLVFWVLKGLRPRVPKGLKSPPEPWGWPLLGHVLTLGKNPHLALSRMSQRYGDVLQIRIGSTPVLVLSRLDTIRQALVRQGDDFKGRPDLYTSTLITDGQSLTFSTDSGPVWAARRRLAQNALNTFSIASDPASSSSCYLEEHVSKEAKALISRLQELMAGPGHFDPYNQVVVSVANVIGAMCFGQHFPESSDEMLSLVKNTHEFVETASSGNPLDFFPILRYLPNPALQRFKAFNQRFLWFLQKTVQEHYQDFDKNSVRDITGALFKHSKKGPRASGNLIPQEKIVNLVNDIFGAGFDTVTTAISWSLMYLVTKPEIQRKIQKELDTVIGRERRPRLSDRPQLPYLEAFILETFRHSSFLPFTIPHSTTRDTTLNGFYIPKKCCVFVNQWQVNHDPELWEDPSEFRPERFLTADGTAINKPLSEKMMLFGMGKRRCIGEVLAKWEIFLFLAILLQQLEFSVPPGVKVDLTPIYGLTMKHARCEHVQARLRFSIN
Chain of Lysosomal acid glucosylceramidase (Homo sapiens) (P04062 whole entry, looked up): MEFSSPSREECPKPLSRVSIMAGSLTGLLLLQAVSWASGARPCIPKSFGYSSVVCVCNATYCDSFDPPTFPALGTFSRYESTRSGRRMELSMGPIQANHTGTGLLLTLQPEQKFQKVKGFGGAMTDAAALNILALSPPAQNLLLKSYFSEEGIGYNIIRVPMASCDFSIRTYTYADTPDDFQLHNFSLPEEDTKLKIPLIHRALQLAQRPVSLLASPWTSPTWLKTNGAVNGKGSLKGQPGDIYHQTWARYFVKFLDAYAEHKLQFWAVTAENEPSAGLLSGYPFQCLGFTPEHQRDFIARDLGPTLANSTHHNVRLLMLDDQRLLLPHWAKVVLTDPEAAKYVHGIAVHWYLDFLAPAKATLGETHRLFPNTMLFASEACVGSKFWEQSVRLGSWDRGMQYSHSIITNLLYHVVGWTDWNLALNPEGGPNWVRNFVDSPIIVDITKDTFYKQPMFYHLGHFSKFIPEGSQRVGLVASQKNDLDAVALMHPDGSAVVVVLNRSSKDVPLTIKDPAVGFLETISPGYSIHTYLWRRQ
Chain of Glucocorticoid receptor (Homo sapiens) (P04150 whole entry, looked up, the tested form may be a part): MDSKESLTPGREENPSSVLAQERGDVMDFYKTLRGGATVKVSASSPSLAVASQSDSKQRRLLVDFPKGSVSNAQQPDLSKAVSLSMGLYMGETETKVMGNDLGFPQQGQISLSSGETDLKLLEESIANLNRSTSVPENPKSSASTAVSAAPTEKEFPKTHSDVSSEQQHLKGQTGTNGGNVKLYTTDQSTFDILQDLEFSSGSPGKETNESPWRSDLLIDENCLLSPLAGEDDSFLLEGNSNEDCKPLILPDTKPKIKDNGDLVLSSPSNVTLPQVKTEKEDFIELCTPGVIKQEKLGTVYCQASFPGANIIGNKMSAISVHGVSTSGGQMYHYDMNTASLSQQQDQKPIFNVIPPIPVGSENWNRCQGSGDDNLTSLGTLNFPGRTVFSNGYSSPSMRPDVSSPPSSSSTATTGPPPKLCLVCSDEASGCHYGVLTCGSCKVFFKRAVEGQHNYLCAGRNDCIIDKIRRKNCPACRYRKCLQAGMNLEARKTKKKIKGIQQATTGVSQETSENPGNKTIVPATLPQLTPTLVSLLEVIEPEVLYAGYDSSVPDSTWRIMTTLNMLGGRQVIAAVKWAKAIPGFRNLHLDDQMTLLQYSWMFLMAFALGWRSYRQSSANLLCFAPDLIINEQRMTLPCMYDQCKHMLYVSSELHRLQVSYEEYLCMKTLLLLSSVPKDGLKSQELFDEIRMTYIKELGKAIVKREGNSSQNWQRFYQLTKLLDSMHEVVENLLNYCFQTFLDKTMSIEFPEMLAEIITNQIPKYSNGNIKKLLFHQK
Chain of Ubiquitin carboxyl-terminal hydrolase 1 (Homo sapiens) (O94782 whole entry, looked up): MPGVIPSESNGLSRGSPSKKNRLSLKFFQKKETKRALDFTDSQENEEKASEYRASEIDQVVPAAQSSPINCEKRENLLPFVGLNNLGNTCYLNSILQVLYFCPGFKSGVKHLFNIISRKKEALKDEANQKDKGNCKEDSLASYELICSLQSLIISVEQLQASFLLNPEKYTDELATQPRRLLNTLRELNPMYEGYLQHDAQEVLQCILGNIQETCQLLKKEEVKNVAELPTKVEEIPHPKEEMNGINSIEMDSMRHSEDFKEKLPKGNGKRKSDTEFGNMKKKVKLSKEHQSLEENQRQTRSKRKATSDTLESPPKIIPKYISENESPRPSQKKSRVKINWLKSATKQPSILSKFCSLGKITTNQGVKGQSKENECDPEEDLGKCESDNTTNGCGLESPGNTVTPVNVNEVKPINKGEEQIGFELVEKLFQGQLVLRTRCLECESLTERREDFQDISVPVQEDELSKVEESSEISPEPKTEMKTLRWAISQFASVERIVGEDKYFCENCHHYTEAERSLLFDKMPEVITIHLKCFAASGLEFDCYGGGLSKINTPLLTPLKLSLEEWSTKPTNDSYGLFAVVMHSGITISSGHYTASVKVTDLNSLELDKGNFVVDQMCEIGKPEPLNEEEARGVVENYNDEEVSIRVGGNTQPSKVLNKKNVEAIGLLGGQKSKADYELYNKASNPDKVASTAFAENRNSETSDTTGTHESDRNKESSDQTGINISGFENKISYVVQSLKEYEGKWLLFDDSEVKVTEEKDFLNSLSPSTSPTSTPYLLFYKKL
Chain of Cytochrome P450 3A4 (Homo sapiens) (P08684 whole entry, looked up): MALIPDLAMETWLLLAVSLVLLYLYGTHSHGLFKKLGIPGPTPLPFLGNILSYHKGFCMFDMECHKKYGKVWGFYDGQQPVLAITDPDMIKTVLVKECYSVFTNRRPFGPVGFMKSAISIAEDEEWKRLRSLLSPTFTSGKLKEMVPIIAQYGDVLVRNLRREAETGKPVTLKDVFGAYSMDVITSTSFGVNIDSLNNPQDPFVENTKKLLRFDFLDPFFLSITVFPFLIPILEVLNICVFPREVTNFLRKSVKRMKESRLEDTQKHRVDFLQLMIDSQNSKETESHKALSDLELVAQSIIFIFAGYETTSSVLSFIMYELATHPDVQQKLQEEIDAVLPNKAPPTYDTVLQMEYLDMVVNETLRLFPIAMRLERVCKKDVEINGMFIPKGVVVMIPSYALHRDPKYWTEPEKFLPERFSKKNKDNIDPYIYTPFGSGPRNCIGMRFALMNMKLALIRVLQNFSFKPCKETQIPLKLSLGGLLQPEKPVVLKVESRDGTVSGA
Chain of 3',5'-cyclic-AMP phosphodiesterase 4B (Homo sapiens) (Q07343 whole entry, looked up): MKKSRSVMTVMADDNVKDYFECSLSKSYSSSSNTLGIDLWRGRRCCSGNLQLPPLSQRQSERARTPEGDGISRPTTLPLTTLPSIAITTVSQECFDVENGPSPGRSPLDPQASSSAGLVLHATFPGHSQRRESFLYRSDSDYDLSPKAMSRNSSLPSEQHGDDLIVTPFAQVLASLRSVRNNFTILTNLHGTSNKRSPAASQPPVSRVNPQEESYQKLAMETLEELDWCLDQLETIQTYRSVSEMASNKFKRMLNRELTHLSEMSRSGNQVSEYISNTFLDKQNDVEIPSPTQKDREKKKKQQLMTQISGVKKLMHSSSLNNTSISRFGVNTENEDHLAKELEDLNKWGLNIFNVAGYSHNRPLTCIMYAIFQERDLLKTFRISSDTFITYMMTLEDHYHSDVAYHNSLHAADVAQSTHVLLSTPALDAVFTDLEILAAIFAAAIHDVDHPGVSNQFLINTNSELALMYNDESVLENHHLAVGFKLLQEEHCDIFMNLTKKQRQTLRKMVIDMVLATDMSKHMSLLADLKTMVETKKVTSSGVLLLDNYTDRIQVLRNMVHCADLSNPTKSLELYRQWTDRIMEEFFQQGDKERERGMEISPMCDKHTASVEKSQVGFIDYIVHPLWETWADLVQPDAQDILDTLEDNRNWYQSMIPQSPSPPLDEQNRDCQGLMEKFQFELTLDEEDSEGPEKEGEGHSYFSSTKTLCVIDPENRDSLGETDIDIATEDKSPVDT
Chain of Cytochrome P450 2D6 (Homo sapiens) (P10635 whole entry, looked up): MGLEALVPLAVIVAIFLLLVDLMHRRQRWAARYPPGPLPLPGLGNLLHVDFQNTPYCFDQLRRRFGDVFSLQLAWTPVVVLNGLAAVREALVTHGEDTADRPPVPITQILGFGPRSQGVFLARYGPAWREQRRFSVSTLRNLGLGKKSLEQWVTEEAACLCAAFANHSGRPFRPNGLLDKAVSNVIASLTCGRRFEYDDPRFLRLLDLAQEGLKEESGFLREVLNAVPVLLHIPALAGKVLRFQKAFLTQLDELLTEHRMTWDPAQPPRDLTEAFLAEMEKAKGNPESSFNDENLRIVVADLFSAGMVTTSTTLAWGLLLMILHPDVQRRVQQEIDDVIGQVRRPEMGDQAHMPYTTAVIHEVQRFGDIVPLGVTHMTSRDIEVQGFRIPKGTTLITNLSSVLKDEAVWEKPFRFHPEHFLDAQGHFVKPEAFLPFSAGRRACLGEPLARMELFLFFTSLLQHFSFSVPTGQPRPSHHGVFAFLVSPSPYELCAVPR
Chain of Cytochrome P450 2C9 (Homo sapiens) (P11712 whole entry, looked up): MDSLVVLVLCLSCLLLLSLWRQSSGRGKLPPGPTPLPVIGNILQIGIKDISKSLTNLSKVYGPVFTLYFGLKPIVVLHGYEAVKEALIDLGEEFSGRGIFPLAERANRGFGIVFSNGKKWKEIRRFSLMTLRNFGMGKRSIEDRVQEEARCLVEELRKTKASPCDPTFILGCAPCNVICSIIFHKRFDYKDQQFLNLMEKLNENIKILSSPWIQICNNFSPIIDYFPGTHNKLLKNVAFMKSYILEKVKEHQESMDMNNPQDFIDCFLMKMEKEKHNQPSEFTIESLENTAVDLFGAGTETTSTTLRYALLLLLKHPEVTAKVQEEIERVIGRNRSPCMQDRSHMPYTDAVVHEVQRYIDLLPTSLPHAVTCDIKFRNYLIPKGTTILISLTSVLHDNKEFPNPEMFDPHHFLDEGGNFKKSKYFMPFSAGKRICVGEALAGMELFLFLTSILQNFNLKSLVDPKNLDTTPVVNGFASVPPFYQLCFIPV

Structure (SMILES) | Potency [1] | activity change, negative = inhibition [2] | activity change, negative = inhibition [3] | activity, negative = inhibition [4] | Potency [5] | outcome [6] | Potency [7] | activity change, negative = inhibition [8] | max response [8, 19] | max response [8, 20] | Potency [9] | Potency [10] | Potency [11] | Potency [12] | outcome [13] | outcome [14] | Potency [15] | Potency [16] | activity change, negative = inhibition [17] | Potency [18]
COc1ccccc1CN1CC[C@@]2(CCCN(C(=O)c3cccc(F)c3)C2)C1 | > 11.4 µM (inactive) | -14.6% (inactive) | -10.9% (inactive) | 10.2% (inactive) | > 46 µM (inactive) | inactive | inactive | 5.1% (inactive) | 15.7% | 25% | inactive |  |  |  |  |  |  |  |  | 
c1cncc(CNc2ncncc2-c2ccc3c(c2)OCO3)c1 | > 11.4 µM (inactive) | -3.33% (inactive) | 6.22% (inactive) | 0.562% (inactive) | > 46 µM (inactive) | inactive | inactive | 8.63% (inactive) | 10.5% | 22.7% | inactive | > 46 µM (inactive) | 0.398 µM (active) | inactive | inactive | inactive | inactive |  |  | 
COc1ccc(NC(=O)N2CCCC3(CCN(S(C)(=O)=O)CC3)C2)cc1 | > 11.4 µM (inactive) | -11.2% (inactive) | 21.9% (inactive) | 17.2% (inactive) | > 46 µM (inactive) | inactive | inactive | 3.48% (inactive) | -9.3% | -4.34% | inactive |  |  | inactive |  |  |  |  |  | 
O=C(c1csnn1)N1CCC[C@@]2(CCN(c3ccccn3)C2)C1 | > 11.4 µM (inactive) | -10.6% (inactive) | -7.38% (inactive) | 8.47% (inactive) |  | inactive | inactive | 3.43% (inactive) | 4.63% | 10.9% | inactive |  |  | inactive |  |  |  |  |  | 
CN(C)Cc1ccccc1-c1cc(NC2CC2)ncn1 | > 11.4 µM (inactive) |  | -10% (inactive) | 12.3% (inactive) | > 46 µM (inactive) | inactive | inactive | 8.29% (inactive) | 13% | 22.4% | inactive | > 46 µM (inactive) |  | inactive | inactive | inactive | inactive | 12.6 µM (active) | 5.15% [at 2.29 µM] (inactive) | 0.0398 µM (active)
c1ncc(-c2ccoc2)c(NC2CC2)n1 | > 11.4 µM (inactive) | 16.6% (inactive) | 5.32% (inactive) | 4.55% (inactive) | > 46 µM (inactive) |  | inactive | 3.62% (inactive) | 21.6% | 22.6% | inactive | > 46 µM (inactive) | 7.94 µM (active) | inactive |  |  | 28.2 µM (active) |  |  | 
CN(C)c1ccc(-c2cc(-n3ccnc3)ncn2)cc1 | > 11.4 µM (inactive) | 2.17% (inactive) |  | 15.9% (inactive) | > 46 µM (inactive) | inactive | inactive | 9.39% (inactive) | 11.3% | 23% | inactive | > 46 µM (inactive) | 0.0631 µM (active) | inactive | inactive | inactive |  | 0.158 µM (active) |  | 7.94 µM (active)
O=C(c1ccco1)N1CCC2(CC1)CCN(c1ncccn1)CC2 | > 11.4 µM (inactive) | -7.74% (inactive) | -8.3% (inactive) | -7.06% (inactive) | > 46 µM (inactive) | inactive | inactive | 5.72% (inactive) | 9.29% | 18.4% | inactive |  |  |  |  |  |  |  |  | 
COc1ccccc1-c1cc(NCc2cccnc2)ncn1 | > 11.4 µM (inactive) | -6.59% (inactive) | -4.97% (inactive) | 0.807% (inactive) | > 46 µM (inactive) | inactive |  | 4.96% (inactive) | 9.53% | 19.3% | inactive | > 46 µM (inactive) | 5.01 µM (active) | inactive | inactive | inactive | inactive |  |  | 
Cn1cccc1C(=O)N1CCC2(CCN(C(=O)Nc3cccc(F)c3)CC2)CC1 | > 11.4 µM (inactive) | -12.6% (inactive) | 15.8% (inactive) | -3.96% (inactive) | > 46 µM (inactive) | inactive | inactive | 6.54% (inactive) | 18.2% | 25.2% | inactive |  |  |  |  |  |  |  |  | 
COCC(=O)N1CCC2(CC1)CN(C(=O)Nc1cccc(F)c1)C2 | > 11.4 µM (inactive) | -27.6% (inactive) |  | -2.66% (inactive) |  | inactive | inactive | 8.39% (inactive) | 17.5% | 29% | inactive |  |  |  |  |  |  | inactive |  | 
O=C(c1ccncc1)N1CCC2(CC1)CN(c1cccc(-c3ccccc3)c1)C2 | > 11.4 µM (inactive) | -2.83% (inactive) | 7.15% (inactive) |  | > 46 µM (inactive) |  | inactive | -2.24% (inactive) | 13.1% | 11.3% | inactive |  | 7.94 µM (active) | inactive |  |  |  | 15.8 µM (active) |  | 
O=C(c1cnccn1)N1CCC[C@@]2(CCN(c3ncccn3)C2)C1 | > 11.4 µM (inactive) | -3.69% (inactive) |  | -3.83% (inactive) | > 46 µM (inactive) | inactive | inactive | 5.72% (inactive) | 9.64% | 19.5% | inactive |  |  | inactive |  |  |  | inactive |  | 

Reference: PubChem BioAssay (NCATS)
